Test systems include HCT-15 colon; HT29 colon; SNB-75 CNS; SNB-19 CNS; U251 CNS; PC-3 prostate; SK-MEL-5 melanoma; UACC-62 melanoma; SK-MEL-28 melanoma; SK-MEL-2 melanoma; EKVX NSCLC; SN12C renal; UO-31 renal; TK-10 renal; ACHN renal; CAKI-1 renal; A498 renal; CCRF-CEM leukemia; MOLT-4 leukemia; LOX IMVI melanoma.
What all share (experiment): NCI-60 one-dose screen, 48 h (100 = growth as untreated, 0 = no growth, -100 = all killed)
Common to all, as to settings: 10 µM unless noted

Molecules are shown by their SMILES. This is part of a sample that, as a whole, favours compounds with a hit. Of some 83,000 tested, about 20% had one in any assay.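 A percent growth of 40 corresponds to 60% growth inhibition; 0 means no net growth; -100 means all cells died. Active threshold: below 10.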 Unmarked numbers belong to inactive results. Calls of active or inactive are those of the source.

As to `COC12C=C/C(=C(/C(=O)OCCSc3ccnn3C)C(=O)CCCCCCCCC3(OC)C=C/C(=C(/C(=O)OCCSc4ccnn4C)C(=O)CCCCCCCC1)O3)O2`, the growth in the experiment on HCT-15 colon was -19.5% (active); in the experiment with HT29 colon, 11.9%; in the experiment with SNB-75 CNS, 56.8%; in the experiment on SNB-19 CNS, 32.9%; with U251 CNS it was -3.32% (active); in the experiment with PC-3 prostate, 15.8%. Also, the growth with SK-MEL-5 melanoma is -70% (active); in the experiment with UACC-62 melanoma, -56.3% (active); with SK-MEL-28 melanoma it was -9.65% (active); in the experiment with SK-MEL-2 melanoma, 12.3%; in the experiment with EKVX NSCLC it was 9.41% (active); in the experiment with SN12C renal, -4.94% (active). Also, the growth in the experiment on UO-31 renal was 14.8%; with TK-10 renal it was 39.9%; in the experiment on ACHN renal, 4.65% (active); in the experiment with CAKI-1 renal, 26.6%; in the experiment with A498 renal it was -53.5% (active); in the experiment with CCRF-CEM leukemia, 11.1%. In the experiment with MOLT-4 leukemia, the growth is -0.956% (active).
Consider `Nc1nc(N(Cc2ccccc2)c2ccccc2)c2cn[nH]c2n1`, for which the growth with HCT-15 colon was 49.8%; with HT29 colon, 32.3%; in the experiment with SNB-75 CNS, 56.8%; with SNB-19 CNS, 68.1%; with U251 CNS, 42.6%; with PC-3 prostate it was 74.8%. Also, the growth was 44.6% with SK-MEL-5 melanoma; 45.7% in the experiment on UACC-62 melanoma; 63.4% in the experiment on SK-MEL-28 melanoma; 111% in the experiment on SK-MEL-2 melanoma; 75.3% with EKVX NSCLC; 85.8% in the experiment with SN12C renal. For the same molecule, the growth is 75% in the experiment on UO-31 renal; 92.2% with TK-10 renal; 71.2% in the experiment with ACHN renal; 31.9% with CAKI-1 renal; 69.9% in the experiment with A498 renal; 92.6% in the experiment with CCRF-CEM leukemia. Besides, in the experiment on MOLT-4 leukemia, the growth is 62.2%.
Regarding `CCOC(=O)c1cnn(CC(C)O)c1NC(=O)NCc1ccccc1C(F)(F)F` (centres undefined), the growth with HCT-15 colon is 101%; in the experiment with HT29 colon it was 82.1%; with SNB-75 CNS, 93.6%; with SNB-19 CNS, 103%; in the experiment with U251 CNS, 101%; with PC-3 prostate, 107%. The growth with SK-MEL-5 melanoma was 102%; with UACC-62 melanoma it was 91.8%; in the experiment with LOX IMVI melanoma, 100%; with SK-MEL-2 melanoma, 76.6%; in the experiment on SN12C renal, 99%; in the experiment on UO-31 renal it was 87.1%. In addition, the growth was 80.9% in the experiment with TK-10 renal; 98.3% with ACHN renal; 86.4% in the experiment on CAKI-1 renal; 108% in the experiment with A498 renal; 76% with MOLT-4 leukemia.
For `CCCC(O)Cn1ncc(C(=O)OCC)c1NC(=O)NCc1cccc(C(F)(F)F)c1` (centres undefined), the growth in the experiment with HCT-15 colon was 104%; in the experiment with HT29 colon, 85.9%; with SNB-75 CNS, 101%; in the experiment on SNB-19 CNS, 104%; with U251 CNS, 105%; in the experiment on PC-3 prostate, 64.7%. The growth was 93.6% in the experiment on SK-MEL-5 melanoma; 80.1% in the experiment on UACC-62 melanoma; 105% in the experiment with SK-MEL-28 melanoma; 73.4% with SK-MEL-2 melanoma; 90.5% in the experiment with EKVX NSCLC; 93.7% with SN12C renal. Further, the growth with UO-31 renal is 65%; in the experiment with TK-10 renal, 90.4%; with ACHN renal, 97.7%; in the experiment with CAKI-1 renal, 83.8%; in the experiment on A498 renal, 99%; in the experiment with CCRF-CEM leukemia, 5.39% (active). The growth with MOLT-4 leukemia was 62%.
For `O=C(Oc1ccc2c(c1)sc1nc(-c3ccccc3)[nH]c(=O)c12)C(F)(F)F`, the growth is 22.2% with HCT-15 colon; 75.6% in the experiment with HT29 colon; 10.7% in the experiment with SNB-75 CNS; 45.6% in the experiment on SNB-19 CNS; 28.9% in the experiment with U251 CNS; 43.1% with PC-3 prostate. Further, the growth in the experiment with SK-MEL-5 melanoma was 11.6%; in the experiment with UACC-62 melanoma, 11.3%; in the experiment on SK-MEL-28 melanoma it was 36%; in the experiment with SK-MEL-2 melanoma, 26.6%; in the experiment on SN12C renal, 32%; in the experiment on UO-31 renal, 26.1%. The growth with TK-10 renal was 61.7%; in the experiment on ACHN renal, 29%; in the experiment with CAKI-1 renal, 19.3%; in the experiment on A498 renal, 23.6%; with CCRF-CEM leukemia, 21.9%; in the experiment with MOLT-4 leukemia, 13.5%.
In the case of `CCCN(CCSSCCNc1nc(N(C)O)nc(N(C)O)n1)c1nc(N(C)O)nc(N(C)O)n1`, the growth in the experiment with HCT-15 colon was 69.3%; in the experiment on HT29 colon, 78.4%; with SNB-75 CNS it was 73.8%; with SNB-19 CNS it was 44.7%; in the experiment with U251 CNS, 32.8%; in the experiment with PC-3 prostate it was 67.9%. Also, the growth in the experiment on SK-MEL-5 melanoma was 80.9%; in the experiment on UACC-62 melanoma, 81.3%; with SK-MEL-28 melanoma it was 67.1%; in the experiment on SK-MEL-2 melanoma it was 69.8%; in the experiment on EKVX NSCLC, 54.3%; in the experiment with SN12C renal, 69.7%. In addition, the growth is 52.3% in the experiment with UO-31 renal; 71% in the experiment on TK-10 renal; 45.3% in the experiment on ACHN renal; 31.9% in the experiment on CAKI-1 renal; 64.4% in the experiment with A498 renal; 9.07% (active) in the experiment with CCRF-CEM leukemia. Further, in the experiment on MOLT-4 leukemia, the growth was 47.3%.
Turning to `O=C(Nc1ccc(Nc2ccncc2)cc1)c1ccc(Nc2ccnc3ccc([N+](=O)[O-])cc23)cc1`, the growth with HCT-15 colon was 99.3%; with HT29 colon, 102%; in the experiment on SNB-75 CNS, 97.8%; with SNB-19 CNS it was 117%; in the experiment on U251 CNS it was 95.5%; in the experiment on PC-3 prostate, 80.3%. Besides, the growth in the experiment on SK-MEL-5 melanoma is 97.5%; in the experiment on UACC-62 melanoma it was 101%; in the experiment on SK-MEL-28 melanoma, 109%; in the experiment with SK-MEL-2 melanoma it was 111%; with EKVX NSCLC, 107%; with SN12C renal, 113%. Besides, the growth with UO-31 renal is 95.7%; with TK-10 renal, 140%; in the experiment on ACHN renal it was 100%; with CAKI-1 renal, 105%; with A498 renal, 130%; in the experiment on CCRF-CEM leukemia it was 63.9%. Further, the growth in the experiment with MOLT-4 leukemia is 40.7%.
As for `O=C1O[C@@H](c2ccccc2Cl)[C@@H]2c3cc4c(cc3CCN12)OCO4`, the growth in the experiment with HCT-15 colon is 101%; in the experiment with HT29 colon, 86.4%; with SNB-75 CNS, 91.7%; in the experiment with SNB-19 CNS, 99.4%; in the experiment on U251 CNS, 86%; in the experiment with PC-3 prostate it was 87.7%. The growth in the experiment on SK-MEL-5 melanoma is 96.6%; in the experiment on UACC-62 melanoma it was 78.7%; in the experiment with SK-MEL-28 melanoma it was 118%; in the experiment on SK-MEL-2 melanoma, 91.7%; in the experiment with EKVX NSCLC, 101%; with SN12C renal, 103%. Further, the growth is 74.6% with UO-31 renal; 89.1% with TK-10 renal; 105% in the experiment with ACHN renal; 105% in the experiment with CAKI-1 renal; 82.8% in the experiment with A498 renal; 105% in the experiment with CCRF-CEM leukemia. Besides, the growth in the experiment on MOLT-4 leukemia was 90.5%.

For the origin of these results see PubChem BioAssay (NCI).
